Sm TGR inh = S. mansoni TGR enzyme inhibition; Potency, µM (titrated, usually from 114 µM), for the others: top-dose activity change, negative = inhibition, actives largely listed as inhibitors; Q962Y6; purified TGR, DTNB reduction, TNB absorbance 405 nm; 3% of 360,000 active; also: nearly all actives have a fitted effect of over 60% in size
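Kinetic colorimetric format: TGR-catalysed, NADPH-driven DTNB reduction monitored via TNB absorbance. Enzyme dispensed at 20 nM; compound exposure 15 min at room temperature before reaction start.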
AmpC detergent = AmpC beta-lactamase inhibition with detergent present; AmpC hydrolysis of nitrocefin, absorbance 480 nm, 0.01% Triton; Potency, µM (doses to about 114 µM), for inactives: top-dose activity change, negative = inhibition, usual class: inhibitors; P00811; 0.041% of 370,000 active;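 also: 0% = no-compound wells and -100% = no-enzyme wells; nearly all actives have a fitted effect of over 25% in size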
Target sequence (P00811 whole entry, looked up): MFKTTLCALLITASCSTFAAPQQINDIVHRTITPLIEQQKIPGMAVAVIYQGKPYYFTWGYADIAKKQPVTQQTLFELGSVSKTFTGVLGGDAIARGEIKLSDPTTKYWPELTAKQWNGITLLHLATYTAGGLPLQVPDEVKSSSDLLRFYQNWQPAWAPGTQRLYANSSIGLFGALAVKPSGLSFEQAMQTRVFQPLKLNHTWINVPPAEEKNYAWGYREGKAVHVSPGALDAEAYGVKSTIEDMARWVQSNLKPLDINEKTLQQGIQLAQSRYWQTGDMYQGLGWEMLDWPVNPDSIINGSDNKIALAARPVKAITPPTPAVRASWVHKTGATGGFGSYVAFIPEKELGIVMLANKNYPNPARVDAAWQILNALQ
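AmpC (5.3 nM in the dispensed reagent) in 20 mM phosphate pH 7.0 with 0.01% (detergent screen) or 0.0001% Triton X-100 was preincubated with compounds for 15 min at room temperature. Nitrocefin was then added from an 800 uM solution, and hydrolysis was followed at 480 nm.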
AmpC no deterg = AmpC beta-lactamase inhibition without detergent; P00811; AmpC nitrocefin hydrolysis, absorbance 480 nm, 0.0001% Triton; Potency, µM (highest dose often 57.1 µM), without a hit: at the top dose activity change, negative = inhibition, hits mostly inhibitors; 0.52% of 330,000 active; AID 485341;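 also: plate controls were no compound for no effect and no enzyme for full effect; nearly all actives have a fitted effect of over 20% in size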
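20 mM phosphate pH 7.0 + 0.01% (detergent screen) or 0.0001% Triton X-100; 5.3 nM AmpC reagent; cpd preinc 15 min RT; nitrocefin (800 uM stock) to start; A480 q20 s × 4 min; Activity was normalised to no-enzyme and no-compound control wells.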
Active calls of the source: *; u = inconclusive; x = not tested or not shown; [ ] = dose if it differs, or a comment. An excerpt weighted towards active compounds, which were near 3.3% of everything screened. Calls follow the shape of the dose curve; as a rule, active = well fitted curve in the direction sought with a large enough effect; inconclusive = small, poorly fitted or top-dose-only effect, or another doubt; inactive = no such curve, though single readings can be large; an effect the other way counts as inactive or inconclusive. Unless noted, % is scaled to controls: 0 for no effect and ±100 for the full control effect; potency is read from the fitted curve at half-maximal effect.

SMILES	Sm TGR inh	AmpC detergent	AmpC no deterg
CC(=O)N1CCN(c2csc3ccc(Cl)cc3c2=O)CC1	-11.2%	-5.1%	x
N#Cc1cc([N+](=O)[O-])ccc1NC(=O)COC(=O)CCC1CCCCC1	5.5%	-4.4%	-18.1%
COc1ccccc1CNC(=O)C(=O)NCC(c1ccco1)S(=O)(=O)c1ccc(C)cc1 (stereo unspecified)	-26.3%	-0.8%	x
CC(=O)NC(=S)Nc1ccc(NC(=O)c2cccs2)cc1	-29.6%	-14.6%	-8.3%
C=CCOC(=O)/C=C/C(=O)NC(N)=O	1.26µM*	7.6%	-23.3%
CCc1ccc(/C=C2/C(=O)N(CC)C(=S)N2C)s1	-0.6%	-8.4%	-25.2%
Clc1ccc(C2Nc3cccc4cccc(c34)N2)cc1	15.8µM*	15.3%	-29.9%
CCN(CC)C(=O)CSc1nc2cc3c(cc2c(=O)n1Cc1ccc(C(=O)NCCc2ccc(OC)c(OC)c2)cc1)OCO3	7.2%	6.0%	x
Cn1nc(C(=O)Nc2ccccc2N2CCCC2)c2ccccc2c1=O	-2.5%	2.5%	138.6%
c1cc2c3c(cccc3c1)NC(c1ccc3c(c1)OCO3)N2	17.8µM*	-8.7%	-57.3%
C=C(C)C(=O)OCC(C)C	-31.3%	-0.2%	-11.5%
CCOC(=O)N1CCN(Cc2c(O)ccc3ccccc23)CC1	0.282µM*	-7.3%	27.4%
CCCNC(=O)CS(=O)(=O)Cc1nc(-c2ccccc2C)oc1C	50.1µM*	-4.6%	3.55µM*
CCn1nc(C(=O)OCC(=O)N2CCc3ccccc32)c2ccccc2c1=O	20µM*	-5.3%	72.8%
CCCN1C(=O)/C(=C/c2cc(C)n(C)c2C)SC1=Nc1ccc(OC)cc1	-24.3%	-2.8%	41.8%
CN(Cc1cnccn1)C(=O)C1CCC(=O)N(CCc2ccccc2)C1 (stereo unspecified)	-0.6%	-2.1%	-13.8%
COc1ccc(/C=C2\CN(Cc3ccccc3)C/C(=C\c3ccc(OC)c(O)c3)C2=O)cc1O	44.7µM*	-8.6%	-15.4%
Cc1ccc(S(=O)(=O)CCC(=O)Nc2sccc2C#N)cc1	44.7µM*	u	-4.2%
COc1ccc(S(=O)(=O)NCC(c2ccco2)S(=O)(=O)c2cccs2)cc1OC (stereo unspecified)	0.282µM*	1.9%	x
CC(OC(=O)CCCN=C1NS(=O)(=O)c2ccccc21)C(=O)c1ccccc1 (stereo unspecified)	-0.3%	-22.5%	-14.7%
CCN1CCOC(=O)C1CC(=O)Nc1ccccc1C(F)(F)F (stereo unspecified)	10µM*	-0.3%	x
Cc1nnc(SCC(=O)NCc2ccccc2F)c2nn(-c3ccc(Cl)cc3)c(C)c12	5.6%	7.1%	x
CCc1ccc(NC(=O)CC2C(=O)OCCN2CC)cc1 (stereo unspecified)	14.1µM*	-2.9%	x
Cn1cc(S(=O)(=O)N2CCCCC2)cc1C(=O)Nc1ccc(OC(F)(F)F)cc1	8.0%	7.2%	x
CCN(C(=O)CCc1nc(-c2ccc(C)cc2)no1)c1cccc(C(F)(F)F)c1	-6.6%	-9.9%	x
SMILES	Sm TGR inh	AmpC detergent	AmpC no deterg
COc1ccc2nc3cccc(OC)c3nc2c1	20µM*	6.4%	-28.8%
CN(Cc1ccco1)c1ncnc2ccc(-c3ccc4c(ccn4C)c3)cc12	-7.6%	-5.1%	-25.7%
COc1ccccc1-c1ccc(SCc2ccccc2F)nn1	-0.5%	0.7%	-40.3%
C=CCN1N=C(c2ccc(NC(=O)c3ccccc3)cc2)CSC1=O	0.7%	-4.4%	-13.3%
Cc1cccc(N2C(=O)CC(Sc3nc(-c4ccccc4)c4cc(Cl)ccc4n3)C2=O)c1 (stereo unspecified)	3.5%	-10.7%	-34.0%
COc1ccc(C(=O)CSc2nnc(-c3cc4ccccc4cc3O)n2Cc2ccco2)cc1	u	-2.1%	-44.2%
CN(C)c1ccc(C(=O)Nc2ccc(-c3nc4ccccc4o3)cc2)cc1	7.1%	12.1%	x
O=S(=O)(c1ccccc1)N1N=C(c2ccc(Br)cc2)CC1c1ccco1 (stereo unspecified)	56.2µM*	-1.3%	-41.2%
CC(/C=N/NC(=O)Cc1cccs1)=C\c1ccco1	u	u	-43.7%
O=C(/C=C/c1ccc([N+](=O)[O-])cc1)Nc1cccc(S(=O)(=O)NC2=NCCCCC2)c1	x	x	-22.4%
CCn1cc(C(=O)N(C)CC(OC)OC)c(=O)c2cc(S(=O)(=O)N3CCOCC3)ccc21	-1.6%	1.0%	-12.3%
CCCn1nc(NC(=O)c2ccco2)c2cc3ccc(C)cc3nc21	u	-4.9%	-0.6%
O=C1CC(N2CCC(c3nc4ccccc4o3)CC2)C(=O)N1 (stereo unspecified)	35.5µM*	-2.2%	-11.3%
CCCCOc1ccccc1C(=O)N(Cc1ccco1)C1CCS(=O)(=O)C1 (stereo unspecified)	-31.6%	-5.7%	13.1%
Cc1cc2nc(-c3cccnc3SCC(=O)NC3CC3)[nH]c2cc1C	-1.8%	u	-8.6%[11.4 µM]
CCC(C)NC(=O)c1c(-c2ccccc2)c(-c2ccccc2)nn(C)c1=O (stereo unspecified)	-4.2%	16.1%	x
CC1CC(C)CN(C(=O)COC(=O)c2c[nH]c3ccccc23)C1 (stereo unspecified)	-2.4%	1.8%	-2.3%
COC(=O)c1nc(NC(=O)c2cc(OC)c(OC)c(OC)c2)n[nH]1	31.6µM*	-3.3%	-14.3%
O=C1CCCC2=C1C(c1ccc(O)cc1)c1c(ccc3ccccc13)N2 (stereo unspecified)	25.1µM*	-13.2%	-34.7%
Cc1sc(/C=C2\C(=O)ON=C2c2ccccc2)cc1Br	-7.6%	-9.6%	-20.9%
CCN1CCN(c2nc3c(c(=O)n(C)c(=O)n3C)n2Cc2cccc3ccccc23)CC1	-10.6%	-0.3%	53.6%
O=C(Cc1ccc(Cl)cc1)Nc1ccccc1C(=O)N1CCCCC1	4.2%	-1.3%	-4.4%
COc1ccccc1C(=O)N/C(=C/c1ccc2c(c1)OCO2)C(=O)Nc1ccc(C(=O)O)cc1	-1.3%	u	-17.2%

Screens (PubChem BioAssay)
